Experimental data: PubChem BioAssay (NCATS)
Results filed as inconclusive are left out. Active and inactive are the calls of the source. Calls come from the whole dose curve; as a rule, active = well fitted curve in the direction sought with a large enough effect; inconclusive = small, poorly fitted or top-dose-only effect, or another doubt; inactive = no such curve, though single readings can be large; an effect the other way counts as inactive or inconclusive.

System: not listed separately
Test: qHTS to identify inhibitors of the type 1 interferon - major histocompatibility complex class I in skeletal muscle: primary screen against the NCATS Pharmaceutical Collection (AID 1347407);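 note: luminescence of HiBiT knocked into endogenous HLA-B as interferon-induced MHC class I level; % is set by controls: 0 for no effect and ±100 for the full control effect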
Settings: human skeletal muscle cells, IFN-b-induced MHC-I HiBiT luminescence, 24 h; series mostly up to 45.9 µM; activity change, negative = inhibition: at the top concentration
Outline: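 Compounds […] were added to CRISPR-engineered HLA-B-HiBiT C25cl48 human myoblasts with 4.0 ng/ml IFN-beta. After 24 hrs at 37 C, cells were lysed and HiBiT luminescence measured.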

Structure (SMILES) | activity change, negative = inhibition
CNCC(=O)c1ccc(O)c(O)c1 | -9.3% (inactive)
CC(C)(N)Cc1ccccc1Cl | 10.3% (inactive)
COC(=O)[C@@H](N)CCCN/C(N)=N/[N+](=O)[O-] | -0.862% (inactive)
CCCCC/C=C\C/C=C\C/C=C\C/C=C\CCCC(=O)NCC(=O)O | -5.98% (inactive)
C#C[C@]1(O)CC[C@H]2[C@@H]3CCC4=CC(=O)CC[C@]4(C)[C@H]3CC[C@@]21C | 4.23% (inactive)
CCCOC(=O)c1cncn1C(C)c1ccccc1 (stereo not given) | 6.94% (inactive)
COc1cc(OC)c(OC)cc1C=O | -8.32% [at 92.2 µM] (inactive)
CCN[C@@H](C)Cc1ccccc1 | -3.37% [at 92.2 µM] (inactive)
NC(=O)CS(=O)C(c1ccccc1)c1ccccc1 (stereo not given) | -16.3% (inactive)
Clc1ccc(C(c2ccc(Cl)cc2)C(Cl)(Cl)Cl)cc1 | -7.62% (inactive)
C=CCC1(C(C)CC)C(=O)NC(=O)NC1=O (stereo not given) | -4.79% (inactive)
C[C@H](N)C(=O)c1ccccc1 | 6.21% [at 154 µM] (inactive)
COc1ccc2c3c1O[C@H]1[C@H](O)CC[C@H]4[C@@H](C2)N(C)CC[C@@]341 | -11.5% [at 92.2 µM] (inactive)
CC1(C)C(C=C(Cl)Cl)C1C(=O)OC(C#N)c1cccc(Oc2ccccc2)c1 (stereo not given) | -2.96% (inactive)
CC(=O)NC1CCSC1=O (stereo not given) | -5.35% (inactive)
COc1cc(CCN)cc(OC)c1OC | -6.98% [at 92.2 µM] (inactive)
C#CC(O)(C=CCl)CC (stereo not given) | -1.27% (inactive)
C[C@H]1[C@@H]2Cc3ccc(O)cc3[C@@]1(C)CCN2C | -10.5% [at 230 µM] (inactive)
c1ccc2c(c1)sc1ccccc12 | -17.5% (inactive)
C[C@]12CC[C@H]3[C@@H](CCC4=CC(=O)CC[C@@H]43)[C@@H]1CC[C@@H]2OC(=O)CCC1CCCCC1 | -3.84% (inactive)
CCCN(CCC)C(=O)Cc1c(-c2ccc(Cl)cc2)nc2ccc(Cl)cn12 | -15.6% (inactive)
O=[N+]([O-])O[C@H]1CO[C@H]2[C@@H]1OC[C@H]2O[N+](=O)[O-] | -2.62% (inactive)
O=C1OC(CCN2CCCCC2)OC1(c1ccccc1)c1ccccc1 (stereo not given) | -2.49% (inactive)

Target: Protein phosphatase 1D (Homo sapiens) (UniProt O15297)
Sequence (O15297 whole entry, looked up): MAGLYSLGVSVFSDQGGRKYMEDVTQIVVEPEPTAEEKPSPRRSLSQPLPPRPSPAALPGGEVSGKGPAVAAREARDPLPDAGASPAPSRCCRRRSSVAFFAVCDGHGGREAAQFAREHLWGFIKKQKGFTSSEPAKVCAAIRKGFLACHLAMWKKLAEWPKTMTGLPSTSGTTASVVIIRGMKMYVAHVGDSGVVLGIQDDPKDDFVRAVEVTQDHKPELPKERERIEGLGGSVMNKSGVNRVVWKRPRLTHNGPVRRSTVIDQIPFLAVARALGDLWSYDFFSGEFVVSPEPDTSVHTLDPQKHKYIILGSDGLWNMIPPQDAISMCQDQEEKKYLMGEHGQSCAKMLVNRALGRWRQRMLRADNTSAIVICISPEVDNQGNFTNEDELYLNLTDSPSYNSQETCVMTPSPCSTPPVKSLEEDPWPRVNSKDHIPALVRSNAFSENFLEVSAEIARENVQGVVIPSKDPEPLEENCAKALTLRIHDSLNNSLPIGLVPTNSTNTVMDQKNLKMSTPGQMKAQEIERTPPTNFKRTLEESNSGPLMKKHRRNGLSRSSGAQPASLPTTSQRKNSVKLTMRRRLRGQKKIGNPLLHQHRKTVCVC
Test: RapidFire Mass Spectrometry qHTS Assay for Modulators of WT P53-Induced Phosphatase 1 (WIP1) (AID 1347424);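 note: plate controls were DMSO wells for no effect and GSK830371 inhibitor control at 10 µM for full effect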
Settings: WIP1 dephosphorylation of phosphopeptide, RapidFire MS; series mostly up to 63 µM; activity change, negative = inhibition: at the top concentration
Outline: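 RapidFire MS readout of dephosphorylated VEPPL-S-QETFS product, with 1 uM isotope-labelled peptide standard. Reaction: 10 nM WIP1, 2 uM phosphopeptide substrate, 5 min, room temperature, after 1 h compound preincubation; stopped with 0.5% formic acid.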

Structure (SMILES) | activity change, negative = inhibition
CNCC(=O)c1ccc(O)c(O)c1 | -15.4% (inactive)
CC(C)(C)c1ccc(O)cc1 | 12.1% (inactive)
CC(C)(N)Cc1ccccc1Cl | 3.72% (inactive)
COC(=O)[C@@H](N)CCCN/C(N)=N/[N+](=O)[O-] | -0.163% (inactive)
CCCCC/C=C\C/C=C\C/C=C\C/C=C\CCCC(=O)NCC(=O)O | 4.55% (inactive)
CCOP(=S)(OCC)Oc1ccc2c(C)c(Cl)c(=O)oc2c1 | -16.1% (inactive)
C#C[C@]1(O)CC[C@H]2[C@@H]3CCC4=CC(=O)CC[C@]4(C)[C@H]3CC[C@@]21C | -1.2% (inactive)
C[C@@H](N)[C@@H](O)c1ccccc1 | 1.45% (inactive)
CCCOC(=O)c1cncn1C(C)c1ccccc1 (stereo not given) | 21.1% (inactive)
COc1cc(OC)c(OC)cc1C=O | 10.5% [at 128 µM] (inactive)
CCN[C@@H](C)Cc1ccccc1 | -4.48% [at 128 µM] (inactive)
NC(=O)CS(=O)C(c1ccccc1)c1ccccc1 (stereo not given) | 13.5% (inactive)
COP(=S)(OC)Oc1cc(Cl)c(Cl)cc1Cl | -14.6% (inactive)
Clc1ccc(C(c2ccc(Cl)cc2)C(Cl)(Cl)Cl)cc1 | -8.59% (inactive)
C=CCC1(C(C)CC)C(=O)NC(=O)NC1=O (stereo not given) | 6% (inactive)
C[C@H](N)C(=O)c1ccccc1 | -0.618% [at 128 µM] (inactive)
C[C@]12CC[C@H]3[C@@H](CCC4=CC(=O)CC[C@@H]43)[C@@H]1CC[C@@H]2OC(=O)CCc1ccco1 | -4.79% (inactive)
COc1ccc2c3c1O[C@H]1[C@H](O)CC[C@H]4[C@@H](C2)N(C)CC[C@@]341 | -11.4% [at 128 µM] (inactive)
CC1(C)C(C=C(Cl)Cl)C1C(=O)OC(C#N)c1cccc(Oc2ccccc2)c1 (stereo not given) | 8.9% (inactive)
CC(=O)NC1CCSC1=O (stereo not given) | -5.58% (inactive)
COc1cc(CCN)cc(OC)c1OC | -12.6% [at 128 µM] (inactive)
CN1CC[C@]23c4c5ccc(O)c4O[C@H]2[C@@H](O)C=C[C@H]3[C@H]1C5 | -9.34% [at 128 µM] (inactive)
C#CC(O)(C=CCl)CC (stereo not given) | -1.72% (inactive)
C[C@H]1[C@@H]2Cc3ccc(O)cc3[C@@]1(C)CCN2C | -5.67% [at 316 µM] (inactive)
c1ccc2c(c1)sc1ccccc12 | -4.5% (inactive)
C[C@]12CC[C@H]3[C@@H](CCC4=CC(=O)CC[C@@H]43)[C@@H]1CC[C@@H]2OC(=O)CCC1CCCCC1 | 49.9% (inactive)
CCCN(CCC)C(=O)Cc1c(-c2ccc(Cl)cc2)nc2ccc(Cl)cn12 | 35.4% (inactive)
O=[N+]([O-])O[C@H]1CO[C@H]2[C@@H]1OC[C@H]2O[N+](=O)[O-] | 0.221% (inactive)
O=C1OC(CCN2CCCCC2)OC1(c1ccccc1)c1ccccc1 (stereo not given) | -7.71% (inactive)

Target: Protein phosphatase 1D (Homo sapiens) (UniProt O15297)
Test: Rhodamine-PBP qHTS Assay for Modulators of WT P53-Induced Phosphatase 1 (WIP1) (AID 1347425); note: % of control where 0% means no effect
Settings: recombinant WIP1, Rhodamine-PBP phosphate fluorescence, real-time; series mostly up to 57.5 µM; activity change, negative = inhibition: at the top concentration
Outline: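 Steps: enzyme with Rh-PBP sensor and compounds, room-temperature incubation of 1 hr, baseline read, addition of VEPPL-pS-QETFS (10 uM final), kinetic fluorescence reads at 525/598 nm. Activity equals final minus baseline signal.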

Structure (SMILES) | activity change, negative = inhibition
CNCC(=O)c1ccc(O)c(O)c1 | -0.61% (inactive)
CC(C)(C)c1ccc(O)cc1 | -1.04% (inactive)
CC(C)(N)Cc1ccccc1Cl | 10.6% (inactive)
COC(=O)[C@@H](N)CCCN/C(N)=N/[N+](=O)[O-] | 13.6% (inactive)
CCCCC/C=C\C/C=C\C/C=C\C/C=C\CCCC(=O)NCC(=O)O | -8.57% (inactive)
CCOP(=S)(OCC)Oc1ccc2c(C)c(Cl)c(=O)oc2c1 | -5.13% (inactive)
C#C[C@]1(O)CC[C@H]2[C@@H]3CCC4=CC(=O)CC[C@]4(C)[C@H]3CC[C@@]21C | -12.7% (inactive)
C[C@@H](N)[C@@H](O)c1ccccc1 | 7.29% (inactive)
CCCOC(=O)c1cncn1C(C)c1ccccc1 (stereo not given) | 7.43% (inactive)
COc1cc(OC)c(OC)cc1C=O | 17.5% [at 116 µM] (inactive)
CCN[C@@H](C)Cc1ccccc1 | 9.01% [at 151 µM] (inactive)
NC(=O)CS(=O)C(c1ccccc1)c1ccccc1 (stereo not given) | 1.4% (inactive)
COP(=S)(OC)Oc1cc(Cl)c(Cl)cc1Cl | -29.8% (inactive)
Clc1ccc(C(c2ccc(Cl)cc2)C(Cl)(Cl)Cl)cc1 | -1.83% (inactive)
C=CCC1(C(C)CC)C(=O)NC(=O)NC1=O (stereo not given) | 0.323% (inactive)
C[C@H](N)C(=O)c1ccccc1 | -0.323% [at 151 µM] (inactive)
COc1ccc2c3c1O[C@H]1[C@H](O)CC[C@H]4[C@@H](C2)N(C)CC[C@@]341 | 4.85% [at 116 µM] (inactive)
CC1(C)C(C=C(Cl)Cl)C1C(=O)OC(C#N)c1cccc(Oc2ccccc2)c1 (stereo not given) | 7.57% (inactive)
CC(=O)NC1CCSC1=O (stereo not given) | -5.99% (inactive)
COc1cc(CCN)cc(OC)c1OC | 5.92% [at 151 µM] (inactive)
CN1CC[C@]23c4c5ccc(O)c4O[C@H]2[C@@H](O)C=C[C@H]3[C@H]1C5 | 9.51% [at 116 µM] (inactive)
C#CC(O)(C=CCl)CC (stereo not given) | -3.05% (inactive)
C[C@H]1[C@@H]2Cc3ccc(O)cc3[C@@]1(C)CCN2C | 2.12% [at 278 µM] (inactive)
c1ccc2c(c1)sc1ccccc12 | 4.56% (inactive)
C[C@]12CC[C@H]3[C@@H](CCC4=CC(=O)CC[C@@H]43)[C@@H]1CC[C@@H]2OC(=O)CCC1CCCCC1 | -4.41% (inactive)
CCCN(CCC)C(=O)Cc1c(-c2ccc(Cl)cc2)nc2ccc(Cl)cn12 | 17.6% (inactive)
O=[N+]([O-])O[C@H]1CO[C@H]2[C@@H]1OC[C@H]2O[N+](=O)[O-] | -2.48% (inactive)
O=C1OC(CCN2CCCCC2)OC1(c1ccccc1)c1ccccc1 (stereo not given) | 8.65% (inactive)
